Experimental data: PubChem BioAssay (EPA / NIEHS)
Results filed as inconclusive are left out. Activity calls are given as the source filed them. Rule for the calls, unless noted: active = hit-call score of the fitted dose curve at least 0.9, where 1 is the maximum; inconclusive = response in the unintended direction; inactive = score below 0.9.

Experiments:
[1] = ATG_TAL_CIS: Attagene CIS-FACTORIAL HepG2 Assay for human TAL Basal Promoter (AID 2282966; active = hit-call score of the fitted dose curve at least 0.9, where 1 is the maximum; inactive = score below 0.9;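 note: background control endpoint measuring basal TAL promoter reporter mRNA not a specific factor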); settings: HepG2 Attagene cis-factorial TAL promoter reporter; actives raise or lower the signal
Summary of the method: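 Background-control endpoint: basal TAL promoter reporter transcripts in transiently transfected HepG2, measured 24 h after dosing. Read-out by RT-PCR with fluorescent primer extension and capillary electrophoresis; gain or loss of signal fitted relative to DMSO.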

[2] = ATG_TGFb_CIS: Attagene CIS-FACTORIAL HepG2 Assay for human Transforming Growth Factor (TGF) (AID 2282967; active = hit-call score of the fitted dose curve at least 0.9, where 1 is the maximum; inactive = score below 0.9); settings: HepG2 Attagene CIS TGFb reporter, mRNA transcription; actives raise or lower the signal
Summary of the method: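 Cells were dosed for 24 hours, after which total RNA was reverse-transcribed and reporter sequences amplified, labeled and sized by capillary electrophoresis. Activity was fitted in both directions against DMSO.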

[3] = ATG_VDRE_CIS: Attagene CIS-FACTORIAL HepG2 Assay for human Vitamin D Receptor Element (VDRE) (AID 2282968; active = hit-call score of the fitted dose curve at least 0.9, where 1 is the maximum; inactive = score below 0.9); settings: HepG2 VDRE cis-reporter transcription, actives raise or lower the signal
Summary of the method: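 Transient MRTU transfection of HepG2, 24 h compound exposure. Readout: reporter transcripts via RT-PCR and capillary electrophoresis, fluorescence. Bidirectional fit vs DMSO.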

[4] = molecular target: Nuclear receptor subfamily 1 group I member 3 (Homo sapiens) (UniProt Q14994); assay: ATG_CAR_TRANS: Attagene TRANS-FACTORIAL HepG2 Assay for human Constitutive Androstane Receptor (CAR) (AID 2282969); settings: HepG2 Attagene TRANS-FACTORIAL CAR reporter;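 note: activators raise reporter mRNA above DMSO so AC50 marks induction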
Summary of the method: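 Transiently transfected HepG2, multiplex TRANS reporters (CAR-Gal4 chimera driving GAL4-UAS reporter). 24 h dosing. Readout: reporter transcript by RT-PCR + capillary electrophoresis, fluorescence intensity; positive direction vs DMSO.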

[5] = molecular target: X-box-binding protein 1 (Homo sapiens) (UniProt P17861); assay: ATG_Xbp1_CIS: Attagene CIS-FACTORIAL HepG2 Assay for human X-box Binding Protein 1 (XBP1) (AID 2282972; active = hit-call score of the fitted dose curve at least 0.9, where 1 is the maximum; inactive = score below 0.9); settings: HepG2 XBP1 cis-element reporter, Attagene multiplex; actives raise or lower the signal
Summary of the method: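 Human hepatoma HepG2, cis-element reporter system, 24 h treatment; mRNA quantified by RT-PCR/CE fluorescence; fit relative to DMSO.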

[6] = ATG_M_19_TRANS: Attagene TRANS-FACTORIAL HepG2 Assay for M19 Transcription Factor (Internal Marker) (AID 2282974); settings: HepG2 Attagene TRANS-FACTORIAL M19 internal marker reporter
Summary of the method: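 Using RT-PCR and capillary electrophoresis, reporter mRNA from transiently transfected human HepG2 cells was quantified following 24 h exposure; activity was fitted in the positive direction against DMSO.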

[7] = ATG_GAL4_TRANS: Attagene TRANS-FACTORIAL HepG2 Assay for GAL4 (Internal Marker) (AID 2282976); settings: HepG2 Attagene TRANS GAL4 internal marker reporter
Summary of the method: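 In transfected human HepG2 liver cells dosed 24 h, GAL4 reporter mRNA serves as a baseline marker. Detection by RT-PCR with fluorescent capillary electrophoresis, activity fitted upward relative to DMSO.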

[8] = molecular target: Glucocorticoid receptor (Homo sapiens) (UniProt P04150); assay: ATG_GR_TRANS: Attagene TRANS-FACTORIAL HepG2 Assay for human Glucocorticoid Receptor (GR) (AID 2282978); settings: HepG2 Attagene TRANS GR reporter, mRNA transcription;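 note: activators score as hits since higher reporter transcript over DMSO is fitted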
Summary of the method: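 Exogenous NR-GAL4 fusion activity was assessed through induced GAL4-UAS reporter transcripts in transfected human HepG2 cells, quantified after 24 h by RT-PCR and fluorescent capillary electrophoresis with DMSO as baseline.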

[9] = molecular target: Oxysterols receptor LXR-beta (Homo sapiens) (UniProt P55055); assay: ATG_LXRb_TRANS: Attagene TRANS-FACTORIAL HepG2 Assay for human Liver X Receptor beta (LXRb) (AID 2282981); settings: HepG2 Attagene TRANS GAL4-LXRb reporter, mRNA
Summary of the method: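 Readout: fluorescent reporter mRNA fragments resolved by capillary electrophoresis after RT-PCR. System: transiently transfected human HepG2, exogenous LXRb-Gal4 chimera driving GAL4-UAS reporter, 24 h dosing. Activity fitted upward against DMSO baseline.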

[10] = ATG_M_32_TRANS: Attagene TRANS-FACTORIAL HepG2 Assay for M32 Transcription Factor (Internal Marker) (AID 2282984); settings: HepG2 Attagene TRANS M32 internal marker reporter
Summary of the method: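 Read-out: fluorescent reporter cDNA fragments resolved by capillary electrophoresis after RT-PCR of total RNA. Transfected HepG2 cells were exposed to chemical for 24 h. Activity scored in the positive direction relative to DMSO.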

[11] = molecular target: Transcriptional activator Myb (Homo sapiens) (UniProt P10242); assay: ATG_Myb_CIS: Attagene CIS-FACTORIAL HepG2 Assay for human Myeloblastosis (Myb) Proto-Oncogene Transcription Factor (AID 2282986; active = hit-call score of the fitted dose curve at least 0.9, where 1 is the maximum; inactive = score below 0.9); settings: HepG2 Attagene CIS-FACTORIAL Myb reporter transcription; actives raise or lower the signal
Summary of the method: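 In this HepG2 transient-transfection format, cis-regulated reporter mRNA is quantified 24 h post-dosing by RT-PCR with capillary electrophoresis, fitted bidirectionally to DMSO baseline.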

[12] = molecular target: Nuclear respiratory factor 1 (Homo sapiens) (UniProt Q16656); assay: ATG_NRF1_CIS: Attagene CIS-FACTORIAL HepG2 Assay for human Nuclear Respiratory Factor 1 (NRF1) Orphan Gene (AID 2282987; active = hit-call score of the fitted dose curve at least 0.9, where 1 is the maximum; inactive = score below 0.9); settings: HepG2 NRF1 cis-element reporter, Attagene multiplex; actives raise or lower the signal
Summary of the method: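 Using DMSO as baseline, gain- or loss-of-signal was fitted for reporter mRNA levels in HepG2 cells transiently transfected with cis-regulated reporter units. Samples were taken 24 h after dosing and read by RT-PCR with capillary electrophoresis.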

[13] = molecular target: Steroid hormone receptor ERR1 (Homo sapiens) (UniProt P11474); assay: ATG_ERRa_TRANS: Attagene TRANS-FACTORIAL HepG2 Assay for human Estrogen-Related Receptor alpha (ERRa) (AID 2282971); settings: HepG2 Attagene TRANS reporter, ERRa transactivation
Summary of the method: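 Reporter transcripts from ERRa-Gal4 chimera activity measured in transiently transfected human HepG2 cells 24 hours after dosing, using RT-PCR with 6-FAM primer extension, HpaI digestion and capillary electrophoresis; DMSO is baseline.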

[14] = molecular target: Oxysterols receptor LXR-alpha (Homo sapiens) (UniProt Q13133); assay: ATG_LXRa_TRANS: Attagene TRANS-FACTORIAL HepG2 Assay for human Liver X Receptor alpha (LXRa) (AID 2282980); settings: HepG2 Attagene TRANS reporter, LXRa transactivation
Summary of the method: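 Chemical-induced reporter mRNA measured by RT-PCR with fluorescent labelling and capillary electrophoresis after 24 h dosing of transiently transfected HepG2 cells expressing exogenous NR-Gal4 chimeras; increases scored against DMSO baseline.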

[15] = ATG_M_06_TRANS: Attagene TRANS-FACTORIAL HepG2 Assay for M06 Transcription Factor (Internal Marker) (AID 2282983); settings: HepG2 Attagene TRANS M06 internal marker reporter
Summary of the method: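 Background-control reporter readout: after 24 h chemical exposure of transiently transfected HepG2 (GAL4-UAS reporter units), mRNA quantified by RT-PCR with fluorescent labeling and capillary electrophoresis. Gain-of-signal fitting against DMSO baseline.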

[16] = molecular target: Nuclear receptor subfamily 4 group A member 2 (Homo sapiens) (UniProt P43354); assay: ATG_NURR1_TRANS: Attagene TRANS-FACTORIAL HepG2 Assay for human Nuclear Receptor Related Protein 1 (NURR1) (AID 2282985); settings: HepG2 Attagene TRANS reporter, mRNA readout
Summary of the method: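 Read-out: reporter mRNA induction by RT-PCR plus capillary electrophoresis with fluorescence detection, after 24 h dosing of transfected HepG2 cells. Exogenous NR-Gal4 chimera activity drives GAL4-UAS reporter; activity fitted upward versus DMSO.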

[17] = molecular target: Bile acid receptor (Homo sapiens) (UniProt Q96RI1); assay: ATG_FXR_TRANS: Attagene TRANS-FACTORIAL HepG2 Assay for Farnesoid X Receptor (FXR) (AID 2282979); settings: HepG2 Attagene TRANS FXR-GAL4 reporter transcription;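 note: hits raise reporter mRNA above DMSO so AC50 marks FXR activation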
Summary of the method: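 Reporter transcripts from transfected HepG2 cells were measured 24 h after dosing, using RT-PCR with capillary electrophoresis of 6-FAM-labelled fragments. The read-out reflects activity of exogenous FXR-Gal4 chimera on GAL4-UAS units, with induction relative to DMSO.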

[18] = molecular target: Hepatocyte nuclear factor 4-alpha (Homo sapiens) (UniProt P41235); assay: ATG_HNF4a_TRANS: Attagene TRANS-FACTORIAL HepG2 Assay for human Hepatocyte Nuclear Factor 4 alpha (HNF4a) (AID 2282982); settings: HepG2 HNF4a transactivation reporter, mRNA readout
Summary of the method: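 Transient MRTU transfection of HepG2, 24 h dosing. Readout: reporter mRNA via RT-PCR + capillary electrophoresis, fluorescence; activity fit upward relative to DMSO control.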

[19] = molecular target: Estrogen-related receptor gamma (Homo sapiens) (UniProt P62508); assay: ATG_ERRg_TRANS: Attagene TRANS-FACTORIAL HepG2 Assay for human Estrogen-Related Receptor gamma (ERRg) (AID 2282977); settings: HepG2 Attagene TRANS reporter, ERRg transactivation;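 note: hits increase reporter signal over DMSO so potencies reflect activators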
Summary of the method: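 Exogenous NR-Gal4 chimera activity was assessed in HepG2 cells bearing transfected GAL4-UAS reporters. After 24 h dosing, total RNA underwent RT-PCR, fluorescent primer extension and HpaI digestion before capillary electrophoresis, with gain of signal scored against DMSO.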

[20] = molecular target: Estrogen receptor (Homo sapiens) (UniProt P03372); assay: ATG_ERa_TRANS: Attagene TRANS-FACTORIAL HepG2 Assay for human Estrogen Receptor alpha (ERa) (AID 2282970); settings: HepG2 Attagene TRANS ERa GAL4 reporter, mRNA
Summary of the method: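 Reporter transcripts were measured 24 h after dosing by RT-PCR with fluorescent primer extension and capillary electrophoresis. The system is transiently transfected HepG2 expressing exogenous NR-Gal4 chimeras driving GAL4-UAS reporters; DMSO is the baseline.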

Measured: AC50

Sequence of Estrogen-related receptor gamma (Homo sapiens) (P62508 whole entry, looked up, the tested form may be a part): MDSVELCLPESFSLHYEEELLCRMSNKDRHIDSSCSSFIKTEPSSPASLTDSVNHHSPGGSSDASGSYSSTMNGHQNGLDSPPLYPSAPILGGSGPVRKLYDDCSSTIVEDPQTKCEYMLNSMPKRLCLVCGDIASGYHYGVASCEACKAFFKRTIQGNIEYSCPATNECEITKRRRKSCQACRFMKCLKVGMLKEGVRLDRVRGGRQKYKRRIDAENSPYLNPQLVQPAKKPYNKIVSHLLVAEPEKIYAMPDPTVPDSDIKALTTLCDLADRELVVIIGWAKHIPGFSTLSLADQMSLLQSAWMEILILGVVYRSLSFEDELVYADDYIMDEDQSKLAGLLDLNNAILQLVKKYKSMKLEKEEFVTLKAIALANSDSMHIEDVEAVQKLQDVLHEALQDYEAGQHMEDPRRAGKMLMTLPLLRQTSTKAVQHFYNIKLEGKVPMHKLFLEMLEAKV
Sequence of Transcriptional activator Myb (Homo sapiens) (P10242 whole entry, looked up): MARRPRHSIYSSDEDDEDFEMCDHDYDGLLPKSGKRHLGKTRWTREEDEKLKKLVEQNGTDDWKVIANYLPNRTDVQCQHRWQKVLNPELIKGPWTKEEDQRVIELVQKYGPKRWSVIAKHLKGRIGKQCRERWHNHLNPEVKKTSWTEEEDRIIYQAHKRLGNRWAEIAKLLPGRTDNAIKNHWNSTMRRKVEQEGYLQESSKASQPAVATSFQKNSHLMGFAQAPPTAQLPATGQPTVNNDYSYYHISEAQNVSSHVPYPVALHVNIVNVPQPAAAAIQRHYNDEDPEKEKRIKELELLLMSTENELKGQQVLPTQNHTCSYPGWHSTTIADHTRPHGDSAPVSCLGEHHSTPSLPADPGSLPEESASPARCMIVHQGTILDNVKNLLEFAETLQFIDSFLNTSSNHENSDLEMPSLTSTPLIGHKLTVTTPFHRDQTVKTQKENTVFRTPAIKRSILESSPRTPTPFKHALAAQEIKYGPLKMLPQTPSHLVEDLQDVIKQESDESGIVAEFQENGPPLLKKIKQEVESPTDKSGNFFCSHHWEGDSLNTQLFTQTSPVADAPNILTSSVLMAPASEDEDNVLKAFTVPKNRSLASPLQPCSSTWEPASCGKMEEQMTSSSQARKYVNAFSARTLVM
Sequence of Bile acid receptor (Homo sapiens) (Q96RI1 whole entry, looked up, the tested form may be a part): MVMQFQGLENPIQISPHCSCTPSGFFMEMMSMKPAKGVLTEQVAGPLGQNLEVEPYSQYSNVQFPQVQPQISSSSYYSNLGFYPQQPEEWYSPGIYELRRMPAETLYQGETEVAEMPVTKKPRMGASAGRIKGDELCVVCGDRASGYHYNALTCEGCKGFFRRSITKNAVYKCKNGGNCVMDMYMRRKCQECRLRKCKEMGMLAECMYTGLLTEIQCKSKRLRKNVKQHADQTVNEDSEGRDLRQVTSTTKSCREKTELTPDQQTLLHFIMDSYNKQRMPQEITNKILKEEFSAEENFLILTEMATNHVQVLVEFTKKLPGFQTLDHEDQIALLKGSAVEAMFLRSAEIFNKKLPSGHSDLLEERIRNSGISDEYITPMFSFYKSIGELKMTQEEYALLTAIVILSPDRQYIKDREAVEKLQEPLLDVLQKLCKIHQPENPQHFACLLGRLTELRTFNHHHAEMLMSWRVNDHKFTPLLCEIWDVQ
Sequence of Nuclear receptor subfamily 4 group A member 2 (Homo sapiens) (P43354 whole entry, looked up, the tested form may be a part): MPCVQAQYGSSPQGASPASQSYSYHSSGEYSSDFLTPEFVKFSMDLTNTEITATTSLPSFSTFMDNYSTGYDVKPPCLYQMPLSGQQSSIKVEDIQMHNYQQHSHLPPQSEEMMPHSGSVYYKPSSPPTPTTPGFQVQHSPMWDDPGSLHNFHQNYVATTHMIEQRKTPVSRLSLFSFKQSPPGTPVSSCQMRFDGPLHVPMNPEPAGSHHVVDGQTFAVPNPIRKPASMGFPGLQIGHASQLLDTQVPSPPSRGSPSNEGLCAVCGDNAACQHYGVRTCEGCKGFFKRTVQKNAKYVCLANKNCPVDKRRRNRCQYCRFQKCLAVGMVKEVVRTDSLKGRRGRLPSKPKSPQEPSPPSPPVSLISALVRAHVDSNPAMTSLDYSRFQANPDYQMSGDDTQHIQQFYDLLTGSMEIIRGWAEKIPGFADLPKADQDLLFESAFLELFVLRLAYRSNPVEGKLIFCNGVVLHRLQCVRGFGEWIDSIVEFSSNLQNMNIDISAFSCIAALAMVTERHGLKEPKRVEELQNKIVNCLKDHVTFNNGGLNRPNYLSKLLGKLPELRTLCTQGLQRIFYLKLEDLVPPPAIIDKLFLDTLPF
Sequence of Nuclear receptor subfamily 1 group I member 3 (Homo sapiens) (Q14994 whole entry, looked up, the tested form may be a part): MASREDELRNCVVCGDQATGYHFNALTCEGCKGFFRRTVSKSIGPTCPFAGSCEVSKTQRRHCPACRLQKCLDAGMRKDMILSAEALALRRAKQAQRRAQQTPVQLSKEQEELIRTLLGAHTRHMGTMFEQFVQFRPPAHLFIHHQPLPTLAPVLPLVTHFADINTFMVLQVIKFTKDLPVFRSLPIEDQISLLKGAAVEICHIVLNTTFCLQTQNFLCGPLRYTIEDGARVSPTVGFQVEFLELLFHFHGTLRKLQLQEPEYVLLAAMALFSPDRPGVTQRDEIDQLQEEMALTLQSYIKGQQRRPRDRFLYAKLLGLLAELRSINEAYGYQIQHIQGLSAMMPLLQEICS
Sequence of Nuclear respiratory factor 1 (Homo sapiens) (Q16656 whole entry, looked up): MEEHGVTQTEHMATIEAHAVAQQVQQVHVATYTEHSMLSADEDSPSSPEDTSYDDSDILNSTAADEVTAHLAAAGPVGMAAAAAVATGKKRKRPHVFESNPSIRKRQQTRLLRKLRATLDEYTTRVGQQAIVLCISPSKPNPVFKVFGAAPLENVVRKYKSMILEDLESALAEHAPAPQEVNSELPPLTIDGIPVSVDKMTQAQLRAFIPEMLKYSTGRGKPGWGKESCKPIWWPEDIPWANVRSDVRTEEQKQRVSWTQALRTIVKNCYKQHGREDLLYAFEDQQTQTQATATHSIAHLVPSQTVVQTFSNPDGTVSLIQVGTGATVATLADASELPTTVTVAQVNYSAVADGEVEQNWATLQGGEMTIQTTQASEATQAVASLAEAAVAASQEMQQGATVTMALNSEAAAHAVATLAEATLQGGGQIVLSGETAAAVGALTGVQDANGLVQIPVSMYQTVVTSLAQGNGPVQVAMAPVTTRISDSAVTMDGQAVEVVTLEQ
Sequence of Glucocorticoid receptor (Homo sapiens) (P04150 whole entry, looked up, the tested form may be a part): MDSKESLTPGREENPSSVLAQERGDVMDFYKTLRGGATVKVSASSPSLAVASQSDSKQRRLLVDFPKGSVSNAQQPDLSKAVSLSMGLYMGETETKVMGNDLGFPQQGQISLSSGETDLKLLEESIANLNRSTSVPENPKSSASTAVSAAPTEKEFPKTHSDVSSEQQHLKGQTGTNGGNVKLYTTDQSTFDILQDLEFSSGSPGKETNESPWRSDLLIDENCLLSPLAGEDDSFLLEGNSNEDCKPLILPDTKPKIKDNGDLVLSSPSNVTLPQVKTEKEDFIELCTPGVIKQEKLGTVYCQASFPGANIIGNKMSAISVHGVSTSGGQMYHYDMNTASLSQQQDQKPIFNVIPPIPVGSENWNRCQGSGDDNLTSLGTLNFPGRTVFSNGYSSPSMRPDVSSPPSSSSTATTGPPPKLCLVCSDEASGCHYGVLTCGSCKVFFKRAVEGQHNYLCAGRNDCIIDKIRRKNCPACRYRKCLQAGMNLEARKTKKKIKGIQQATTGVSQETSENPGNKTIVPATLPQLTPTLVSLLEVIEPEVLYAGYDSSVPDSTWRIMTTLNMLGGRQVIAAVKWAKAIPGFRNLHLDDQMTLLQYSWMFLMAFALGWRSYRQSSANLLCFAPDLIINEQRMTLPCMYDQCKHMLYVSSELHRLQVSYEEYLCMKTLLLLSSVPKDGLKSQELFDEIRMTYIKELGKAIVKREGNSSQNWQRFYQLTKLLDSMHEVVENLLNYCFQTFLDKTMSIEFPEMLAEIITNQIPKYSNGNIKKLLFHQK
Sequence of Oxysterols receptor LXR-alpha (Homo sapiens) (Q13133 whole entry, looked up, the tested form may be a part): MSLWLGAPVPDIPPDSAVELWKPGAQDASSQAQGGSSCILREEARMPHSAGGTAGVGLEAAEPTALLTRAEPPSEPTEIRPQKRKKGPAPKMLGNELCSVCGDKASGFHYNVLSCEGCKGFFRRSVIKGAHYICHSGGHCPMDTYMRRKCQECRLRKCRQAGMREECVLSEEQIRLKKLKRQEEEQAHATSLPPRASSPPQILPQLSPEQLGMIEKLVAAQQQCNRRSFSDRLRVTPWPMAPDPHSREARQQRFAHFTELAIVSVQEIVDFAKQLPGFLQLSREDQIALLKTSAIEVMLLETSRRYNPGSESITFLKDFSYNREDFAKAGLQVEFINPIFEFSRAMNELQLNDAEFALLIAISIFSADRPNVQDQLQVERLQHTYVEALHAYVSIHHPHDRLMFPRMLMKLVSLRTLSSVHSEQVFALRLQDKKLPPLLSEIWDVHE
Sequence of Oxysterols receptor LXR-beta (Homo sapiens) (P55055 whole entry, looked up, the tested form may be a part): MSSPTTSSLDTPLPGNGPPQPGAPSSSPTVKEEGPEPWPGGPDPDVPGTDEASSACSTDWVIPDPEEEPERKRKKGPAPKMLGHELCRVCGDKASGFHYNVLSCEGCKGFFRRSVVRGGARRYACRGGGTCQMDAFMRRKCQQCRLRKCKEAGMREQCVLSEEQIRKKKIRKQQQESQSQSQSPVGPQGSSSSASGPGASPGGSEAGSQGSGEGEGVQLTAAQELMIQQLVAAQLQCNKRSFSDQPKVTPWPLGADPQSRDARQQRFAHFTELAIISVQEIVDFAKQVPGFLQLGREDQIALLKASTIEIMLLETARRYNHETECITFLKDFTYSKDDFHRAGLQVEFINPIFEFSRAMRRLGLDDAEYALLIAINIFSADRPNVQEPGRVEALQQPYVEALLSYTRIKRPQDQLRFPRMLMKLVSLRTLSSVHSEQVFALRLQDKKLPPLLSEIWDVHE
Sequence of X-box-binding protein 1 (Homo sapiens) (P17861 whole entry, looked up): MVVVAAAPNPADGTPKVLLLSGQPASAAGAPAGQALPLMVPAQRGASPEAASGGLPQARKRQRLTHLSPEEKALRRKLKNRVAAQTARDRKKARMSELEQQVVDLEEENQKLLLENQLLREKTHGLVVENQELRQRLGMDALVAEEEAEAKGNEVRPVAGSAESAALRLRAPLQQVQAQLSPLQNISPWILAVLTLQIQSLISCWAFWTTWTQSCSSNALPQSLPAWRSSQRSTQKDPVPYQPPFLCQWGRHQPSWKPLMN

C=Cc1ccc(C)cc1
not listed: [13] | [14] | [15] | [16] | [17] | [18] | [19] | [20]
inactive: all other assays above

NC1CCCCC1N (stereo not given)
not listed: [6] | [7] | [8] | [17] | [18] | [19] | [20]
inactive: all other assays above

CCCC[P+](CCCC)(CCCC)CCCC
not listed: [8] | [9] | [13] | [15] | [16] | [18] | [19] | [20]
inactive: all other assays above

COc1ccccc1N=Nc1c(S(=O)(=O)O)cc2cc(S(=O)(=O)O)cc(NC(C)=O)c2c1O
not listed: [9] | [13] | [16] | [17] | [18] | [19] | [20]
inactive: all other assays above

CC(=O)O[C@@H]1CC2CCC1(C)C2(C)C (stereo not given in full)
not listed: [8] | [13] | [15] | [19] | [20]
inactive: all other assays above

ON=C1CCCCC1
not listed: [6] | [8] | [10] | [16] | [17] | [18] | [19] | [20]
inactive: all other assays above

CCCOCCO
not listed: [9] | [10] | [13] | [14] | [19] | [20]
inactive: all other assays above

C1CCOC1
not listed: [9] | [13] | [14] | [16] | [20]
inactive: all other assays above

CC(C)(CO)[C@@H](O)C(=O)NCCC(=O)O
not listed: [5] | [6] | [8] | [13] | [14] | [17] | [18] | [19]
inactive: all other assays above

CN(C)CCOC(C)(c1ccccc1)c1ccccn1 (stereo not given)
not listed: [8] | [13] | [16] | [18] | [20]
inactive: all other assays above

C#CC(C)N(C)C(=O)Nc1ccc(Cl)cc1 (stereo not given)
not listed: [6] | [7] | [8] | [10] | [17] | [19] | [20]
inactive: all other assays above

CCCC(=O)OC(C)(C)Cc1ccccc1
not listed: [9] | [10] | [13] | [14] | [15] | [17] | [19] | [20]
inactive: all other assays above

CC(=O)NCCO
not listed: [9] | [13] | [15] | [16] | [17] | [19] | [20]
inactive: all other assays above

CCCCCCCCCCCCCCCC(=O)OC/C=C(C)/C=C/C=C(C)/C=C/C1=C(C)CCCC1(C)C
active: [3] 2.37 µM
not listed: [8] | [12] | [13] | [15] | [16] | [18] | [19] | [20]
inactive: all other assays above

C=C(C)CNCC
not listed: [5] | [6] | [9] | [14] | [16] | [17] | [19] | [20]
inactive: all other assays above

CN(C)c1cccc(O)c1
not listed: [13] | [15] | [17] | [18] | [19] | [20]
inactive: all other assays above

CCCCCCC(O)CCCCCCCCCCC(=O)O (stereo not given)
not listed: [6] | [7] | [10] | [12] | [18] | [20]
inactive: all other assays above

FC(F)(F)COCC(F)(F)F
not listed: [13] | [14] | [16] | [18] | [19] | [20]
inactive: all other assays above

Oc1c(Cl)cc(Cl)c(Cl)c1Cc1c(O)c(Cl)cc(Cl)c1Cl
active: [3] 1.97 µM | [17] 17.6 µM
not listed: [7] | [8] | [10] | [14] | [15] | [16] | [20]
inactive: all other assays above
